# Source: article PMC11006913
# Key:
# Assay in all cases: PBM; 200 nM protein, PBS
# Details in all cases: dsDNA, one strand shown
# [1] = target: HESX1 (Homo sapiens, UniProt Q9UBX0 95-180, R165K)
# [2] = target: PRRX1 (Homo sapiens, UniProt P54821 80-166, F113S)
# [3] = target: HESX1 (Homo sapiens, UniProt Q9UBX0 95-180)
# [4] = target: HESX1 (Homo sapiens, UniProt Q9UBX0 95-180, R109Q)
# [5] = target: HESX1 (Homo sapiens, UniProt Q9UBX0 95-180, P111T)
# [6] = target: HESX1 (Homo sapiens, UniProt Q9UBX0 95-180, F115L)
# Chain of HESX1 (Homo sapiens, UniProt Q9UBX0 95-180, F115L) (Q9UBX0 95-180 F115L): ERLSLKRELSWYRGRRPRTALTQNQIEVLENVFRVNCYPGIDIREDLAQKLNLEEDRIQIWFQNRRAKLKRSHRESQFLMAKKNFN
# [7] = target: PRRX1 (Homo sapiens, UniProt P54821 80-166)
# Chain of PRRX1 (Homo sapiens, UniProt P54821 80-166) (P54821 80-166): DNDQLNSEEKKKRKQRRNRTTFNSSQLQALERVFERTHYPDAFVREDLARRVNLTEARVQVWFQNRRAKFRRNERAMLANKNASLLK
# [8] = target: ALX1 (Homo sapiens, UniProt Q15699 118-204, L144V)
# Chain of ALX1 (Homo sapiens, UniProt Q15699 118-204, L144V) (Q15699 118-204 L144V): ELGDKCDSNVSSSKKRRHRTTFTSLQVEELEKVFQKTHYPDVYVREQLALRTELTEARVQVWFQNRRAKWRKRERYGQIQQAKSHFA
# [9] = target: ALX1 (Homo sapiens, UniProt Q15699 118-204, L144R)
# Chain of ALX1 (Homo sapiens, UniProt Q15699 118-204, L144R) (Q15699 118-204 L144R): as the sequence (Q15699 118-204 L144V) above, with V27R counted along it
# [10] = target: ALX1 (Homo sapiens, UniProt Q15699 118-204)
# Chain of ALX1 (Homo sapiens, UniProt Q15699 118-204) (Q15699 118-204): as the sequence (Q15699 118-204 L144V) above, with V27L counted along it
# [11] = target: ALX4 (Homo sapiens, UniProt Q9H161 200-286)
# Chain of ALX4 (Homo sapiens, UniProt Q9H161 200-286) (Q9H161 200-286): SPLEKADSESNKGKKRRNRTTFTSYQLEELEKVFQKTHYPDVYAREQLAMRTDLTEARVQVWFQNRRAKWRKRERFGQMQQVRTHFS
# [12] = target: ALX4 (Homo sapiens, UniProt Q9H161 200-286, Q225E)
# Chain of ALX4 (Homo sapiens, UniProt Q9H161 200-286, Q225E) (Q9H161 200-286 Q225E): as the sequence (Q9H161 200-286) above, with Q26E counted along it
# [13] = target: PROP1 (Homo sapiens, UniProt O75360 56-141)
# Chain of PROP1 (Homo sapiens, UniProt O75360 56-141) (O75360 56-141): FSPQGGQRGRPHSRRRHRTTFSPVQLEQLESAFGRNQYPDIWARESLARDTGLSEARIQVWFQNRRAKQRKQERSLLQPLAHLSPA
# [14] = target: PROP1 (Homo sapiens, UniProt O75360 56-141, R99H)
# Chain of PROP1 (Homo sapiens, UniProt O75360 56-141, R99H) (O75360 56-141 R99H): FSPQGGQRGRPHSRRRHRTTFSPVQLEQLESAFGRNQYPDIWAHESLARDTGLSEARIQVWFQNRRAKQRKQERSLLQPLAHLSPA
# [15] = target: ALX3 (Homo sapiens, UniProt O95076 139-225, L168Q)
# Chain of ALX3 (Homo sapiens, UniProt O95076 139-225, L168Q) (O95076 139-225 L168Q): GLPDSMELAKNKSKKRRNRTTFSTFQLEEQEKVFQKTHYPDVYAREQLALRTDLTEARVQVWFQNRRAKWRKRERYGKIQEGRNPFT
# [16] = target: ALX3 (Homo sapiens, UniProt O95076 139-225, L168V)
# Chain of ALX3 (Homo sapiens, UniProt O95076 139-225, L168V) (O95076 139-225 L168V): as the sequence (O95076 139-225 L168Q) above, with Q30V counted along it
# [17] = target: PROP1 (Homo sapiens, UniProt O75360 56-141, F88S)
# Chain of PROP1 (Homo sapiens, UniProt O75360 56-141, F88S) (O75360 56-141 F88S): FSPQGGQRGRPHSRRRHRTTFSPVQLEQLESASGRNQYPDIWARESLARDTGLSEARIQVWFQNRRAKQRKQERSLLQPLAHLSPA
# [18] = target: MSX2 (Homo sapiens, UniProt P35548 130-214, R199I)
# Chain of MSX2 (Homo sapiens, UniProt P35548 130-214, R199I) (P35548 130-214 R199I): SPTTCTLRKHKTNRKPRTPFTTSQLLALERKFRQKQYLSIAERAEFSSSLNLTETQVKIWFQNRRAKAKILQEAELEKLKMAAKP
# [19] = target: MSX2 (Homo sapiens, UniProt P35548 130-214)
# Chain of MSX2 (Homo sapiens, UniProt P35548 130-214) (P35548 130-214): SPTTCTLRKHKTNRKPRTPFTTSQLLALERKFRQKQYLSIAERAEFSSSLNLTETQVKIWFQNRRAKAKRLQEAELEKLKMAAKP
# [20] = target: MSX2 (Homo sapiens, UniProt P35548 130-214, F161Y)
# Chain of MSX2 (Homo sapiens, UniProt P35548 130-214, F161Y) (P35548 130-214 F161Y): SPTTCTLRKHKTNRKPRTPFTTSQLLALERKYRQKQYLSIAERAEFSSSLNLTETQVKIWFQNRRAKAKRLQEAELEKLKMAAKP
# Chain of HESX1 (Homo sapiens, UniProt Q9UBX0 95-180, R109Q) (Q9UBX0 95-180 R109Q): as the sequence (Q9UBX0 95-180 F115L) above, with R15Q, L21F counted along it
# Chain of HESX1 (Homo sapiens, UniProt Q9UBX0 95-180, R165K) (Q9UBX0 95-180 R165K): as the sequence (Q9UBX0 95-180 F115L) above, with L21F, R71K counted along it
# Chain of HESX1 (Homo sapiens, UniProt Q9UBX0 95-180, P111T) (Q9UBX0 95-180 P111T): as the sequence (Q9UBX0 95-180 F115L) above, with P17T, L21F counted along it
# Chain of HESX1 (Homo sapiens, UniProt Q9UBX0 95-180) (Q9UBX0 95-180): as the sequence (Q9UBX0 95-180 F115L) above, with L21F counted along it
# Chain of PRRX1 (Homo sapiens, UniProt P54821 80-166, F113S) (P54821 80-166 F113S): as the sequence (P54821 80-166) above, with F34S counted along it
sequence,measurement,setting,value
CGGCTAGC,binding signal,[1],"6.5 upbm affinity estimate (log intensity, higher = more binding, comparable within an allelic series)"
same,binding signal,[2],"9.18 upbm affinity estimate (log intensity, higher = more binding, comparable within an allelic series)"
same,binding signal,[3],"6.49 upbm affinity estimate (log intensity, higher = more binding, comparable within an allelic series)"
same,binding signal,[4],"6.39 upbm affinity estimate (log intensity, higher = more binding, comparable within an allelic series)"
same,binding signal,[5],"6.54 upbm affinity estimate (log intensity, higher = more binding, comparable within an allelic series)"
same,binding signal,[6],"6.45 upbm affinity estimate (log intensity, higher = more binding, comparable within an allelic series)"
same,binding signal,[7],"9.46 upbm affinity estimate (log intensity, higher = more binding, comparable within an allelic series)"
TAGCTTAA,binding signal,[1],"7.4 upbm affinity estimate (log intensity, higher = more binding, comparable within an allelic series)"
same,binding signal,[3],"7.51 upbm affinity estimate (log intensity, higher = more binding, comparable within an allelic series)"
ACCAAATA,binding signal,[1],"7.74 upbm affinity estimate (log intensity, higher = more binding, comparable within an allelic series)"
same,binding signal,[3],"7.83 upbm affinity estimate (log intensity, higher = more binding, comparable within an allelic series)"
same,binding signal,[5],"7.46 upbm affinity estimate (log intensity, higher = more binding, comparable within an allelic series)"
ATGTTAAT,binding signal,[1],"8.98 upbm affinity estimate (log intensity, higher = more binding, comparable within an allelic series)"
same,binding signal,[3],"9.41 upbm affinity estimate (log intensity, higher = more binding, comparable within an allelic series)"
AGAGGACC,binding signal,[1],"6.6 upbm affinity estimate (log intensity, higher = more binding, comparable within an allelic series)"
same,binding signal,[3],"6.46 upbm affinity estimate (log intensity, higher = more binding, comparable within an allelic series)"
same,binding signal,[4],"6.58 upbm affinity estimate (log intensity, higher = more binding, comparable within an allelic series)"
same,binding signal,[5],"6.41 upbm affinity estimate (log intensity, higher = more binding, comparable within an allelic series)"
same,binding signal,[6],"6.55 upbm affinity estimate (log intensity, higher = more binding, comparable within an allelic series)"
AAATATTA,binding signal,[1],"8.45 upbm affinity estimate (log intensity, higher = more binding, comparable within an allelic series)"
same,binding signal,[3],"8.54 upbm affinity estimate (log intensity, higher = more binding, comparable within an allelic series)"
ACGGAAGG,binding signal,[1],"6.5 upbm affinity estimate (log intensity, higher = more binding, comparable within an allelic series)"
same,binding signal,[2],"9.38 upbm affinity estimate (log intensity, higher = more binding, comparable within an allelic series)"
same,binding signal,[3],"6.36 upbm affinity estimate (log intensity, higher = more binding, comparable within an allelic series)"
same,binding signal,[8],"6.56 upbm affinity estimate (log intensity, higher = more binding, comparable within an allelic series)"
same,binding signal,[9],"6.44 upbm affinity estimate (log intensity, higher = more binding, comparable within an allelic series)"
same,binding signal,[4],"6.53 upbm affinity estimate (log intensity, higher = more binding, comparable within an allelic series)"
same,binding signal,[5],"6.63 upbm affinity estimate (log intensity, higher = more binding, comparable within an allelic series)"
same,binding signal,[6],"6.5 upbm affinity estimate (log intensity, higher = more binding, comparable within an allelic series)"
same,binding signal,[10],"6.35 upbm affinity estimate (log intensity, higher = more binding, comparable within an allelic series)"
same,binding signal,[7],"9.17 upbm affinity estimate (log intensity, higher = more binding, comparable within an allelic series)"
GAGTCGCC,binding signal,[1],"6.49 upbm affinity estimate (log intensity, higher = more binding, comparable within an allelic series)"
same,binding signal,[11],"8.18 upbm affinity estimate (log intensity, higher = more binding, comparable within an allelic series)"
same,binding signal,[12],"8.37 upbm affinity estimate (log intensity, higher = more binding, comparable within an allelic series)"
same,binding signal,[3],"6.48 upbm affinity estimate (log intensity, higher = more binding, comparable within an allelic series)"
same,binding signal,[4],"6.47 upbm affinity estimate (log intensity, higher = more binding, comparable within an allelic series)"
same,binding signal,[5],"6.56 upbm affinity estimate (log intensity, higher = more binding, comparable within an allelic series)"
same,binding signal,[6],"6.36 upbm affinity estimate (log intensity, higher = more binding, comparable within an allelic series)"
GAGCAGCC,binding signal,[1],"6.52 upbm affinity estimate (log intensity, higher = more binding, comparable within an allelic series)"
same,binding signal,[11],"8.07 upbm affinity estimate (log intensity, higher = more binding, comparable within an allelic series)"
same,binding signal,[12],"8.24 upbm affinity estimate (log intensity, higher = more binding, comparable within an allelic series)"
same,binding signal,[3],"6.51 upbm affinity estimate (log intensity, higher = more binding, comparable within an allelic series)"
same,binding signal,[4],"6.47 upbm affinity estimate (log intensity, higher = more binding, comparable within an allelic series)"
same,binding signal,[5],"6.43 upbm affinity estimate (log intensity, higher = more binding, comparable within an allelic series)"
same,binding signal,[6],"6.53 upbm affinity estimate (log intensity, higher = more binding, comparable within an allelic series)"
CAGGCCGG,binding signal,[1],"6.44 upbm affinity estimate (log intensity, higher = more binding, comparable within an allelic series)"
same,binding signal,[3],"6.33 upbm affinity estimate (log intensity, higher = more binding, comparable within an allelic series)"
same,binding signal,[4],"6.48 upbm affinity estimate (log intensity, higher = more binding, comparable within an allelic series)"
same,binding signal,[5],"6.33 upbm affinity estimate (log intensity, higher = more binding, comparable within an allelic series)"
same,binding signal,[6],"6.4 upbm affinity estimate (log intensity, higher = more binding, comparable within an allelic series)"
AATTAACC,binding signal,[1],"11.5 upbm affinity estimate (log intensity, higher = more binding, comparable within an allelic series)"
same,binding signal,[11],"13.6 upbm affinity estimate (log intensity, higher = more binding, comparable within an allelic series)"
same,binding signal,[2],"11 upbm affinity estimate (log intensity, higher = more binding, comparable within an allelic series)"
same,binding signal,[12],"12.7 upbm affinity estimate (log intensity, higher = more binding, comparable within an allelic series)"
same,binding signal,[3],"11.5 upbm affinity estimate (log intensity, higher = more binding, comparable within an allelic series)"
same,binding signal,[8],"11.3 upbm affinity estimate (log intensity, higher = more binding, comparable within an allelic series)"
same,binding signal,[9],"11.2 upbm affinity estimate (log intensity, higher = more binding, comparable within an allelic series)"
same,binding signal,[13],"11.1 upbm affinity estimate (log intensity, higher = more binding, comparable within an allelic series)"
same,binding signal,[4],"8.77 upbm affinity estimate (log intensity, higher = more binding, comparable within an allelic series)"
same,binding signal,[14],"10.7 upbm affinity estimate (log intensity, higher = more binding, comparable within an allelic series)"
same,binding signal,[15],"10.3 upbm affinity estimate (log intensity, higher = more binding, comparable within an allelic series)"
same,binding signal,[5],"10.3 upbm affinity estimate (log intensity, higher = more binding, comparable within an allelic series)"
same,binding signal,[16],"9.89 upbm affinity estimate (log intensity, higher = more binding, comparable within an allelic series)"
same,binding signal,[17],"7.52 upbm affinity estimate (log intensity, higher = more binding, comparable within an allelic series)"
same,binding signal,[6],"7.7 upbm affinity estimate (log intensity, higher = more binding, comparable within an allelic series)"
same,binding signal,[10],"12.1 upbm affinity estimate (log intensity, higher = more binding, comparable within an allelic series)"
same,binding signal,[7],"13.2 upbm affinity estimate (log intensity, higher = more binding, comparable within an allelic series)"
CCCAGTGC,binding signal,[1],"6.38 upbm affinity estimate (log intensity, higher = more binding, comparable within an allelic series)"
same,binding signal,[11],"8 upbm affinity estimate (log intensity, higher = more binding, comparable within an allelic series)"
same,binding signal,[12],"8.11 upbm affinity estimate (log intensity, higher = more binding, comparable within an allelic series)"
same,binding signal,[3],"6.3 upbm affinity estimate (log intensity, higher = more binding, comparable within an allelic series)"
same,binding signal,[4],"6.56 upbm affinity estimate (log intensity, higher = more binding, comparable within an allelic series)"
same,binding signal,[5],"6.45 upbm affinity estimate (log intensity, higher = more binding, comparable within an allelic series)"
same,binding signal,[6],"6.56 upbm affinity estimate (log intensity, higher = more binding, comparable within an allelic series)"
TATGGTAA,binding signal,[1],"7.45 upbm affinity estimate (log intensity, higher = more binding, comparable within an allelic series)"
same,binding signal,[3],"7.53 upbm affinity estimate (log intensity, higher = more binding, comparable within an allelic series)"
AATTATCA,binding signal,[1],"11.4 upbm affinity estimate (log intensity, higher = more binding, comparable within an allelic series)"
same,binding signal,[2],"11.2 upbm affinity estimate (log intensity, higher = more binding, comparable within an allelic series)"
same,binding signal,[3],"11.5 upbm affinity estimate (log intensity, higher = more binding, comparable within an allelic series)"
same,binding signal,[18],"12.3 upbm affinity estimate (log intensity, higher = more binding, comparable within an allelic series)"
same,binding signal,[8],"11.3 upbm affinity estimate (log intensity, higher = more binding, comparable within an allelic series)"
same,binding signal,[9],"11.1 upbm affinity estimate (log intensity, higher = more binding, comparable within an allelic series)"
same,binding signal,[19],"13.3 upbm affinity estimate (log intensity, higher = more binding, comparable within an allelic series)"
same,binding signal,[13],"11 upbm affinity estimate (log intensity, higher = more binding, comparable within an allelic series)"
same,binding signal,[4],"8.56 upbm affinity estimate (log intensity, higher = more binding, comparable within an allelic series)"
same,binding signal,[14],"10.6 upbm affinity estimate (log intensity, higher = more binding, comparable within an allelic series)"
same,binding signal,[5],"10.1 upbm affinity estimate (log intensity, higher = more binding, comparable within an allelic series)"
same,binding signal,[16],"9.73 upbm affinity estimate (log intensity, higher = more binding, comparable within an allelic series)"
same,binding signal,[17],"7.71 upbm affinity estimate (log intensity, higher = more binding, comparable within an allelic series)"
same,binding signal,[20],"13 upbm affinity estimate (log intensity, higher = more binding, comparable within an allelic series)"
same,binding signal,[6],"7.79 upbm affinity estimate (log intensity, higher = more binding, comparable within an allelic series)"
same,binding signal,[10],"12 upbm affinity estimate (log intensity, higher = more binding, comparable within an allelic series)"
same,binding signal,[7],"13.3 upbm affinity estimate (log intensity, higher = more binding, comparable within an allelic series)"
CACGGCGG,binding signal,[1],"6.53 upbm affinity estimate (log intensity, higher = more binding, comparable within an allelic series)"
same,binding signal,[3],"6.43 upbm affinity estimate (log intensity, higher = more binding, comparable within an allelic series)"
same,binding signal,[4],"6.49 upbm affinity estimate (log intensity, higher = more binding, comparable within an allelic series)"
same,binding signal,[5],"6.56 upbm affinity estimate (log intensity, higher = more binding, comparable within an allelic series)"
same,binding signal,[6],"6.49 upbm affinity estimate (log intensity, higher = more binding, comparable within an allelic series)"
ATTATTTG,binding signal,[1],"8.97 upbm affinity estimate (log intensity, higher = more binding, comparable within an allelic series)"
same,binding signal,[3],"8.9 upbm affinity estimate (log intensity, higher = more binding, comparable within an allelic series)"
